Several values for one entry are separate records, joined by “and”; a condition that tells them apart may be missing. Equal values may be shown once. Screen size: about 5,500 compounds; about 2,000 (36%) were called active. About 18% were inconclusive and are not listed. This is one part of the list. Unmarked numbers belong to inactive results. Rule as the data show it: active = normalized growth mostly below about 0.91 (no sharp cut-off); inconclusive = no clear call, values can overlap the other calls; inactive = mostly above about 0.92.
Assay: chemical genetic growth profiling, strain panel (AID 1159580);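 also: tested at 20 µM; growth read once vehicle control cultures reached saturation at 30 °C; 1 = growth at the plate median or of vehicle wells; lower values mean less growth of the strain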
Conditions: growth OD
[1] = S. cerevisiae deletion strains, locus YAL013W, strain DEP1, hits give low values
[2] = S. cerevisiae deletion strains, locus YBR229C, strain ROT2, hits give low values
[3] = S. cerevisiae deletion strains, locus YDL101C, strain DUN1, hits give low values
[4] = S. cerevisiae deletion strains, locus YDL134C, strain PPH21, hits give low values
[5] = S. cerevisiae deletion strains, locus YDR150W, strain NUM1, hits give low values
[6] = S. cerevisiae deletion strains, locus YEL061C, strain CIN8, hits give low values
[7] = S. cerevisiae deletion strains, locus YGR078C, strain PAC10, hits give low values
[8] = S. cerevisiae deletion strains, locus YGR229C, strain SMI1, hits give low values
[9] = S. cerevisiae deletion strains, locus YHR030C, strain SLT2, hits give low values
[10] = S. cerevisiae deletion strains, locus YHR087W, strain rtc3, hits give low values
[11] = S. cerevisiae deletion strains, locus YJR043C, strain POL32, hits give low values
[12] = S. cerevisiae deletion strains, locus YJR075W, strain HOC1, hits give low values
[13] = S. cerevisiae deletion strains, locus YKL190W, strain CNB1, hits give low values
[14] = S. cerevisiae deletion strains, locus YLR039C, strain RIC1, hits give low values
[15] = S. cerevisiae deletion strains, locus YLR058C, strain SHM2 (second series), hits give low values
[16] = S. cerevisiae deletion strains, locus YLR085C, strain ARP6, hits give low values
[17] = S. cerevisiae deletion strains, locus YLR262C, strain YPT6, hits give low values
[18] = S. cerevisiae deletion strains, locus YML094W, strain GIM5, hits give low values
[19] = S. cerevisiae deletion strains, locus YMR219W, strain ESC1, hits give low values
[20] = S. cerevisiae deletion strains, locus YMR263W, strain SAP30, hits give low values
[21] = S. cerevisiae deletion strains, locus YMR307W, strain GAS1, hits give low values
[22] = S. cerevisiae deletion strains, locus YNL153C, strain GIM3, hits give low values
[23] = S. cerevisiae deletion strains, locus YNL298W, strain CLA4 (second series), hits give low values
[24] = S. cerevisiae deletion strains, locus YNL322C, strain KRE1, hits give low values
[25] = S. cerevisiae deletion strains, locus YNR030W, strain Alg12, hits give low values
[26] = S. cerevisiae deletion strains, locus YPL055C, strain LGE1, hits give low values
[27] = S. cerevisiae deletion strains, locus YPL241C, strain CIN2, hits give low values
[28] = S. cerevisiae deletion strains, locus YPR135W, strain CTF4, hits give low values
[29] = S. cerevisiae deletion strains, locus YOL006C, strain TOP1, hits give low values
[30] = S. cerevisiae strains, strain wild type, hits give low values

O=C(NNC(=S)Nc1cccc(Cl)c1)c1ccncc1
normalized growth [1]: 0.977
normalized growth [2]: 0.996
normalized growth [3]: 0.983
normalized growth [4]: 0.995
normalized growth [5]: 0.95
normalized growth [6]: 1
normalized growth [7]: 0.983
normalized growth [8]: 0.997
normalized growth [9]: 1
normalized growth [10]: 1
normalized growth [11]: 0.98
normalized growth [12]: 1.01
normalized growth [13]: 1.01
normalized growth [14]: 1.04
normalized growth [15]: 0.981
normalized growth [16]: 0.989
normalized growth [17]: 0.99
normalized growth [18]: 1.01
normalized growth [19]: 0.991
normalized growth [20]: 0.994
normalized growth [21]: 1.02
normalized growth (S. cerevisiae deletion strains, locus YNL128W, strain TEP1, hits give low values): 0.995
normalized growth [22]: 0.986
normalized growth [23]: 0.965
normalized growth [24]: 0.991
normalized growth [25]: 0.951
normalized growth [26]: 0.914
normalized growth [27]: 0.992
normalized growth [28]: 0.938

O=C(NNC(=S)Nc1cccc(Cl)c1)C1CC1
normalized growth [1]: 0.987
normalized growth [2]: 0.951
normalized growth [3]: 0.963
normalized growth [4]: 0.99
normalized growth [5]: 0.917
normalized growth [6]: 0.857 (active)
normalized growth [7]: 0.956
normalized growth [8]: 1
normalized growth [9]: 0.489 (active)
normalized growth [10]: 0.986
normalized growth (S. cerevisiae deletion strains, locus YJL187C, strain SWE1, hits give low values): 0.967
normalized growth [11]: 0.942
normalized growth [12]: 0.986
normalized growth [13]: 0.913 (active)
normalized growth [14]: 0.749 (active)
normalized growth [15]: 0.998
normalized growth [16]: 0.673 (active)
normalized growth [17]: 0.949
normalized growth [18]: 0.796 (active)
normalized growth [19]: 0.988
normalized growth [20]: 0.975
normalized growth [21]: 0.684
normalized growth [22]: 0.965
normalized growth [23]: 0.782 (active)
normalized growth [24]: 1.05
normalized growth [25]: 0.859 (active)
normalized growth [29]: 0.384 (active)
normalized growth [26]: 0.735 (active)
normalized growth [27]: 0.784 (active)
normalized growth [28]: 0.69
normalized growth [30]: 0.953

C[C@@H]1O[C@@H](O[C@H]2[C@H](Oc3cc(O)c4c(=O)cc(-c5ccc(O)cc5)oc4c3)O[C@H](CO)[C@@H](O)[C@@H]2O)[C@H](O)[C@H](O)[C@H]1O
normalized growth [1]: 0.994
normalized growth (S. cerevisiae deletion strains, locus YBR021W, strain FUR4, hits give low values): 1
normalized growth [2]: 1
normalized growth (S. cerevisiae deletion strains, locus YCL029C, strain bik1, hits give low values): 0.977
normalized growth (S. cerevisiae deletion strains, locus YDL035C, strain GPR1, hits give low values): 1
normalized growth (S. cerevisiae deletion strains, locus YDL074C, strain BRE1, hits give low values): 0.933
normalized growth [3]: 0.998
normalized growth [4]: 1.07
normalized growth (S. cerevisiae deletion strains, locus YDL185W, strain tfp1, hits give low values): 0.95
normalized growth (S. cerevisiae deletion strains, locus YDL192W, strain arf1, hits give low values): 0.998
normalized growth (S. cerevisiae deletion strains, locus YDR101C, strain arx1, hits give low values): 0.937
normalized growth (S. cerevisiae deletion strains, locus YDR162C, strain NBP2, hits give low values): 1.01
normalized growth (S. cerevisiae deletion strains, locus YDR318W, strain mcm21, hits give low values): 1
normalized growth (S. cerevisiae deletion strains, locus YDR388W, hits give low values): 0.996
normalized growth (S. cerevisiae deletion strains, locus YDR502C, strain sam2, hits give low values): 0.99
normalized growth [6]: 1
normalized growth (S. cerevisiae deletion strains, locus YER110C, hits give low values): 0.982
normalized growth (S. cerevisiae deletion strains, locus YER155C, strain BEM2, hits give low values): 0.991
normalized growth (S. cerevisiae deletion strains, locus YER167W, strain BCK2, hits give low values): 0.994
normalized growth (S. cerevisiae deletion strains, locus YGL078C, strain dbp3, hits give low values): 0.981
normalized growth (S. cerevisiae deletion strains, locus YGL086W, strain mad1, hits give low values): 0.954
normalized growth (S. cerevisiae deletion strains, locus YGL248W, strain PDE1, hits give low values): 1.02
normalized growth (S. cerevisiae deletion strains, locus YGR135W, strain pre9, hits give low values): 1.02
normalized growth (S. cerevisiae deletion strains, locus YGR252W, strain gcn5, hits give low values): 1.11
normalized growth [9]: 0.989 and 1.02
normalized growth (S. cerevisiae deletion strains, locus YHR079C, strain IRE1 (second series), hits give low values): 0.976
normalized growth (S. cerevisiae deletion strains, locus YHR079C, strain IRE1, hits give low values): 1.03
normalized growth (S. cerevisiae deletion strains, locus YHR094C, strain hxt1, hits give low values): 0.99
normalized growth (S. cerevisiae deletion strains, locus YHR129C, strain ARP1, hits give low values): 1.02
normalized growth (S. cerevisiae deletion strains, locus YHR200W, strain rpn10, hits give low values): 0.988
normalized growth (S. cerevisiae deletion strains, locus YIL066C, strain RNR3, hits give low values): 0.994
normalized growth (S. cerevisiae deletion strains, locus YIL073C, strain SPO22, hits give low values): 0.981
normalized growth (S. cerevisiae deletion strains, locus YIL125W, strain kgd1, hits give low values): 0.972
normalized growth (S. cerevisiae deletion strains, locus YIR030C, strain dcg1, hits give low values): 0.983
normalized growth (S. cerevisiae deletion strains, locus YJL095W, strain BCK1, hits give low values): 1.03 and 0.992
normalized growth (S. cerevisiae deletion strains, locus YJL134W, strain LCB3, hits give low values): 0.992
normalized growth (S. cerevisiae deletion strains, locus YJL168C, strain set2, hits give low values): 1
normalized growth (S. cerevisiae deletion strains, locus YJL187C, strain SWE1 (second series), hits give low values): 0.995
normalized growth [11]: 0.993
normalized growth (S. cerevisiae deletion strains, locus YJR066W, strain TOR1, hits give low values): 0.981
normalized growth (S. cerevisiae deletion strains, locus YKL009W, strain mrt4, hits give low values): 0.955
normalized growth (S. cerevisiae deletion strains, locus YKL068W, hits give low values): 0.987
normalized growth (S. cerevisiae deletion strains, locus YKL085W, strain MDH1 (second series), hits give low values): 0.981
normalized growth (S. cerevisiae deletion strains, locus YKL085W, strain MDH1, hits give low values): 0.981
normalized growth (S. cerevisiae deletion strains, locus YKR001C, strain vps1, hits give low values): 0.982
normalized growth [14]: 0.963
normalized growth (S. cerevisiae deletion strains, locus YLR058C, strain SHM2, hits give low values): 0.998
normalized growth (S. cerevisiae deletion strains, locus YLR102C, strain apc9, hits give low values): 0.987
normalized growth (S. cerevisiae deletion strains, locus YLR113W, strain HOG1, hits give low values): 0.967
normalized growth [17]: 0.95
normalized growth (S. cerevisiae deletion strains, locus YLR268W, strain sec22, hits give low values): 0.951
normalized growth (S. cerevisiae deletion strains, locus YLR330W, strain CHS5, hits give low values): 0.979
normalized growth (S. cerevisiae deletion strains, locus YLR342W, strain FKS1 (second series), hits give low values): 1.01
normalized growth (S. cerevisiae deletion strains, locus YLR371W, strain rom2, hits give low values): 0.98
normalized growth (S. cerevisiae deletion strains, locus YLR418C, strain cdc73, hits give low values): 1.01
normalized growth (S. cerevisiae deletion strains, locus YML016C, strain PPZ1, hits give low values): 0.995
normalized growth (S. cerevisiae deletion strains, locus YML032C, strain rad52, hits give low values): 1.04
normalized growth (S. cerevisiae deletion strains, locus YML124C, strain tub3, hits give low values): 0.978
normalized growth (S. cerevisiae deletion strains, locus YMR078C, strain ctf18, hits give low values): 0.975
normalized growth (S. cerevisiae deletion strains, locus YMR223W, strain ubp8, hits give low values): 1
normalized growth [20]: 0.985
normalized growth [21]: 1.05
normalized growth (S. cerevisiae deletion strains, locus YNL067W, strain RPL9B, hits give low values): 0.999
normalized growth (S. cerevisiae deletion strains, locus YNL183C, strain NPR1, hits give low values): 0.963
normalized growth (S. cerevisiae deletion strains, locus YNL233W, strain BNI4, hits give low values): 0.988
normalized growth (S. cerevisiae deletion strains, locus YNL250W, strain rad50, hits give low values): 0.955
normalized growth (S. cerevisiae deletion strains, locus YNL271C, strain bni1, hits give low values): 0.981
normalized growth (S. cerevisiae deletion strains, locus YNL298W, strain CLA4, hits give low values): 0.991
normalized growth (S. cerevisiae deletion strains, locus YNL307C, strain MCK1, hits give low values): 0.971
normalized growth (S. cerevisiae deletion strains, locus YNR052C, strain pop2, hits give low values): 1.01
normalized growth [29]: 0.99
normalized growth (S. cerevisiae deletion strains, locus YOL012C, strain htz1): 0.768
normalized growth (S. cerevisiae deletion strains, locus YOL147C, strain pex11, hits give low values): 0.992
normalized growth (S. cerevisiae deletion strains, locus YOR061W, strain CKA2, hits give low values): 0.997
normalized growth (S. cerevisiae deletion strains, locus YOR069W, strain VPS5, hits give low values): 0.994
normalized growth (S. cerevisiae deletion strains, locus YOR136W, strain idh2, hits give low values): 0.965
normalized growth (S. cerevisiae deletion strains, locus YOR144C, strain elg1, hits give low values): 0.996
normalized growth (S. cerevisiae deletion strains, locus YOR184W, strain ser1, hits give low values): 0.993
normalized growth (S. cerevisiae deletion strains, locus YOR231W, strain MKK1, hits give low values): 0.989
normalized growth (S. cerevisiae deletion strains, locus YOR316C, strain cot1, hits give low values): 0.981
normalized growth (S. cerevisiae deletion strains, locus YPL256C, strain CLN2, hits give low values): 1
normalized growth (S. cerevisiae deletion strains, locus YPR119W, strain clb2, hits give low values): 0.978
normalized growth (S. cerevisiae deletion strains, locus YPR141C, strain kar3, hits give low values): 0.986
normalized growth (S. cerevisiae deletion strains, locus YPR163C, strain tif3, hits give low values): 0.992
normalized growth (S. cerevisiae deletion strains, locus YPR167C, strain met16, hits give low values): 0.981
normalized growth (S. cerevisiae deletion strains, strain wtn01, hits give low values): 0.948
normalized growth [30]: 0.998

Reference: PubChem BioAssay AID1159580 (chemical genetic matrix, 2015)
